Assay outcomes from PubChem.
3CLpro inhibitor: SARS-CoV 3CLpro protease inhibition; 290,000 tested, 0.14% active; inhibition, % at 6 µM; P0C6X7; recombinant SARS-CoV 3CLpro, quenched FRET peptide cleavage; in the data active means inhibition above about 12%
MazF activator: activators of E. coli MazEF toxin-antitoxin RNase; 350,000 tested, 0.32% active; AID 504720; activation, % at 20 µM; FAM/BHQ RNA-DNA oligo cleavage fluorescence, 5 h; P0AE70; in the data active means activation above about 50%
Target sequence (P0AE70 whole entry, looked up): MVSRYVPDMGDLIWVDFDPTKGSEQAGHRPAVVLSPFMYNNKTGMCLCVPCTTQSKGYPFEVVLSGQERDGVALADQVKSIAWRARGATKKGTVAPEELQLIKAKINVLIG
PfHsp40 yeast: restores yeast growth despite PfHsp40 toxicity. S. cerevisiae expressing PfHsp40, growth rescue, ATP luminescence. 340,000 tested, 0.68% active. AID 504582. growth rescue, % at 12.5 µM; in the data active means growth rescue above about 28%, passing the limit was not always enough; inconclusive means no clear call, values can overlap the other calls;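 further: yeast W303a lacking pdr1 and pdr3 grown in galactose medium; growth measured after three days at 30 °C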
BJeLR viability: BJeLR cell viability loss; BJeLR (HRASV12) viability, CellTiter-Glo ATP luminescence, 48 h; inhibition, % (concentration not given with the values); 300,000 tested, 0.17% active; AID 1554; in the data active means inhibition above about 50%; inconclusive means no clear call, values can overlap the other calls
Mtb BioA inh: BioA (M. tuberculosis) enzyme inhibition; purified M. tuberculosis BioA enzyme, plate reader; inhibition, % at 9.99 µM; 360,000 tested, 0.096% active; AID 602481; in the data active means inhibition above about 40%; inconclusive means no clear call, values can overlap the other calls
Y pestis TopoI: blocks Yersinia pestis topoisomerase I activity. Y. pestis Topo-I cleavage product accumulation, plate reader. activity, % at 10 µM. 360,000 tested, 0.064% active; in the data active means activity above about 50%, passing the limit was not always enough; inconclusive means no clear call, values can overlap the other calls
* hit, by the source's call. The list is not random: actives were taken first. Their share in the collection is about 1.1%.

Screening O=C(COc1ccccc1)N/N=C/c1ccc([N+](=O)[O-])o1 returned 3CLpro inhibitor -5, MazF activator -9, PfHsp40 yeast 3, BJeLR viability -6 and Y pestis TopoI -5.
Screening CCOC(=O)c1ccc(NC(=O)Nc2ccon2)cc1 returned 3CLpro inhibitor 4, MazF activator -2, PfHsp40 yeast 0, BJeLR viability 58* and Y pestis TopoI 0.
C[C@H](CO)N1C[C@H](C)[C@@H](CN(C)Cc2ccc(Oc3ccccc3)cc2)Oc2c(NC(=O)Nc3ccc(F)cc3)cccc2C1=O was read as Mtb BioA inh 0.
O=c1[nH]cnc2scc(-c3ccc(-c4ccccc4)cc3)c12 was read as 3CLpro inhibitor 5, MazF activator 83*, PfHsp40 yeast 0, BJeLR viability -2, Mtb BioA inh 0 and Y pestis TopoI 0.
Screening CCOC(=O)/C=C/C(=O)Nc1cccc([N+](=O)[O-])c1 returned 3CLpro inhibitor 7, MazF activator 2, PfHsp40 yeast 189*, BJeLR viability -5 and Y pestis TopoI -4.
Screening C=CCc1ccc(O)c(-c2ccc(O)c(CC=C)c2)c1 returned 3CLpro inhibitor 3, MazF activator -7, PfHsp40 yeast 233*, BJeLR viability 0, Mtb BioA inh 7 and Y pestis TopoI -9.
Oc1ccccc1-c1cc(-c2ccc(F)cc2)n[nH]1 was read as 3CLpro inhibitor 4, MazF activator 7, PfHsp40 yeast 170*, BJeLR viability -7, Mtb BioA inh -1 and Y pestis TopoI -6.
`CCc1nc2ccccc2n1CC1CC1(Cl)Cl` (stereo not drawn) gave 3CLpro inhibitor 2, MazF activator 2, PfHsp40 yeast 56*, BJeLR viability -2, Mtb BioA inh 0 and Y pestis TopoI 3.
COc1ccc(NC(=O)N(C)C[C@@H]2Oc3c(NC(=O)Nc4ccc(C(F)(F)F)cc4)cccc3C(=O)N([C@@H](C)CO)C[C@@H]2C)cc1 was read as Mtb BioA inh -4.
Screening COCCNC(=O)[C@@H]1[C@@H](CO)[C@@H]2Cn3c(ccc(-c4ccccc4)c3=O)[C@H]1N2C(=O)NC(C)C returned Mtb BioA inh -1.
`CCCC(=O)N(Cc1cc(=O)[nH]c2ccccc12)c1ccc(OC)cc1` gave 3CLpro inhibitor -3, MazF activator 6, PfHsp40 yeast 0, BJeLR viability -2 and Y pestis TopoI 7.
`C[C@@H]1CCCCO[C@@H](CN(C)Cc2ccc(C(F)(F)F)cc2)[C@H](C)CN([C@H](C)CO)C(=O)c2cc(N(C)C)ccc2O1` gave Mtb BioA inh 1.
`Cc1noc(C)c1S(=O)(=O)Nc1ccc2c(c1)C(=O)N([C@H](C)CO)C[C@@H](C)[C@H](CN(C)C)O2` gave Mtb BioA inh -1.
COc1ccc(C2C(C#N)=C(N)N(c3cccnc3)C3=C2C(=O)CCC3)cc1Cn1cc([N+](=O)[O-])cn1 (stereo not drawn) was read as 3CLpro inhibitor 5, MazF activator 64*, PfHsp40 yeast 2, BJeLR viability -2, Mtb BioA inh 4 and Y pestis TopoI 6.
Clc1ccc2c(c1)c1cc(Cl)ccc1n2CN1CCOCC1 was read as 3CLpro inhibitor 5, MazF activator 4, PfHsp40 yeast 367*, BJeLR viability -5, Mtb BioA inh -1 and Y pestis TopoI 2.
CC(Sc1ncnc2sccc12)C(=O)Nc1ccc(C(N)=O)cc1 (stereo not drawn) was read as 3CLpro inhibitor 0, MazF activator 54*, PfHsp40 yeast -1, BJeLR viability 1, Mtb BioA inh 0 and Y pestis TopoI -4.
For CNC(=O)C[C@H]1CC[C@@H]2[C@H](COC[C@H](O)CN2S(=O)(=O)c2ccc(Oc3ccccc3)cc2)O1 the results were Mtb BioA inh -1.
For COc1ccccc1/C=C1\S/C(=N/NC(=O)c2cccc(Br)c2)NC1=O the results were 3CLpro inhibitor -9, MazF activator -9, PfHsp40 yeast 142*, BJeLR viability -17 and Y pestis TopoI 6.
Screening CC=Cc1ccc2n(c1=O)C[C@H]1[C@H](CO)[C@@H](C(=O)NCCC)[C@@H]2N1C(=O)C1CCCC1 (mixture of isomers) returned Mtb BioA inh -2.
Cc1ccc(S(=O)(=O)N[C@H]2CC[C@H](CC(=O)NCCc3ccncc3)O[C@H]2CO)cc1 was read as Mtb BioA inh -5.
`O=C(C[C@H]1CC[C@@H]2[C@H](COC[C@@H](O)CN2C(=O)Nc2ccc(F)cc2)O1)NCCCN1CCOCC1` gave Mtb BioA inh -1.
Cc1snc2sc(C(=O)c3ccc(Br)cc3)c(N)c12 was read as 3CLpro inhibitor 4, MazF activator 16, PfHsp40 yeast 1, BJeLR viability 0 and Y pestis TopoI -7.
`COC(=O)c1sc2nc(SCc3cccc(F)c3)n(N)c(=O)c2c1C` gave 3CLpro inhibitor -3, MazF activator 133*, PfHsp40 yeast 1, BJeLR viability -2, Mtb BioA inh -1 and Y pestis TopoI 5.
For O=C([C@@H]1[C@@H](CO)[C@@H]2Cn3c(ccc(C4=CCCC4)c3=O)[C@H]1N2C(=O)c1ccncc1)N1CCOCC1 the results were Mtb BioA inh -2.
Screening Cc1nc(Cl)c(C(=O)NCc2ccccc2)c(C)c1Cl returned 3CLpro inhibitor 0, MazF activator 5, PfHsp40 yeast 2, BJeLR viability -6, Mtb BioA inh -3 and Y pestis TopoI 0.
Screening COc1ccc(-c2ccc([C@H]3[C@@H](CO)N4CCCCN(C(=O)c5ccc6c(c5)OCO6)C[C@H]34)cc2)cc1 returned Mtb BioA inh -3.
For O=P(NCc1ccccc1)(OCc1ccccc1)OCc1ccccc1 the results were MazF activator 3, PfHsp40 yeast 0 and Y pestis TopoI 47.
Screening C/C(=N\NC(=O)c1ccc(F)cc1)c1ccccn1 returned 3CLpro inhibitor 1, MazF activator 13, PfHsp40 yeast 0, BJeLR viability 106* and Y pestis TopoI 3.
Screening Cc1ccc(NC(=S)c2nc3ccccc3[nH]2)cc1 returned 3CLpro inhibitor 3, MazF activator 10, PfHsp40 yeast 0, BJeLR viability 1, Mtb BioA inh -1 and Y pestis TopoI -3.
`O=C(C1CCCC1)N1CCCCN2[C@H](C1)[C@@H](c1ccc(-c3cccc(F)c3)cc1)[C@@H]2CO` gave Mtb BioA inh 3.
CCc1ccc(NC(=O)CSc2ccc(-c3cccnc3)nn2)cc1 was read as 3CLpro inhibitor 1, MazF activator -14, PfHsp40 yeast 0, BJeLR viability -8, Mtb BioA inh 4 and Y pestis TopoI -7.
Cc1onc(-c2ccccc2)c1C(=O)NC(=S)NNC(=O)c1ccc(O)cc1O was read as 3CLpro inhibitor 5, MazF activator 11, PfHsp40 yeast 248*, BJeLR viability -36 and Y pestis TopoI -2.
`CCCCN=C[C@]12CCC(O)CC1(O)CCC1[C@@H]2CC[C@]2(C)[C@H](C3C=CC(=O)O3)CCC12O` (stereo partly drawn) gave 3CLpro inhibitor -3, MazF activator -9, PfHsp40 yeast 1, BJeLR viability 68*, Mtb BioA inh -1 and Y pestis TopoI -3.
